Rows were chosen to be rich in hits. Some 4.5% of all compounds tested hit in one or more screens of this group.
CSC inhib: blocks cancer stem cells. inhibition, % at 7.5 µM. hit rate 1.1% among 300,000. cancer stem cell-like cells viability, luminescence; in the data active means inhibition above about 75%; tested in HMLE shEcad cells
Gli-Sufu antag: antagonists of Gli-Sufu signaling. Sufu-KO-LIGHT fibroblasts, Gli luciferase reporter luminescence. inhibition, % at 5 µM. hit rate 0.74% among 340,000. AID 588413;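 active means inhibition above about 55%, limit read from the data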;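 further: 0% = DMSO-treated cells and 100% = wells with medium but no cells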
Beta apoptosis: blocks beta cell apoptosis; INS-1E cytokine-induced death, ATP luminescence, 48 h; percent of positive-control rescue, neutral wells zero; protection from apoptosis, % (test concentration not listed); hit rate 0.8% among 300,000;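 active means Every replicate reaches about 75%, or at least half do and their mean reaches it too, limit read from the data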;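 further: 0% = cytokine-treated negative control wells and 100% = positive control rescue; higher means more ATP so stronger rescue from cytokine killing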
697 NFkB inh: inhibitors of the PMA/ionomycin-induced NF-kB reporter in 697 B cells. hit rate 0.33% among 330,000. 697 B-cell NF-kB luciferase reporter, 16 h. inhibition, % at 4 µM; in the data active means inhibition above about 35%
Jurkat NFkB inh: lowers PMA/ionomycin-induced NF-kB signal in Jurkat cells. PMA/ionomycin-induced NF-kB luciferase reporter, luminescence. inhibition, % at 4 µM. hit rate 0.53% among 330,000; in the data active means inhibition above about 50%
Mdm2 MdmX PPI: human Mdm2/MdmX binding inhibition; hit rate 3% among 330,000; SaOS-2 split-luciferase Mdm2/MdmX complementation, luminescence; O15151+Q00987; AID 485346; inhibition, % at 8 µM;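 active means inhibition of at least 50% at 8 µM in the primary screen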
Target sequence (O15151 whole entry, looked up): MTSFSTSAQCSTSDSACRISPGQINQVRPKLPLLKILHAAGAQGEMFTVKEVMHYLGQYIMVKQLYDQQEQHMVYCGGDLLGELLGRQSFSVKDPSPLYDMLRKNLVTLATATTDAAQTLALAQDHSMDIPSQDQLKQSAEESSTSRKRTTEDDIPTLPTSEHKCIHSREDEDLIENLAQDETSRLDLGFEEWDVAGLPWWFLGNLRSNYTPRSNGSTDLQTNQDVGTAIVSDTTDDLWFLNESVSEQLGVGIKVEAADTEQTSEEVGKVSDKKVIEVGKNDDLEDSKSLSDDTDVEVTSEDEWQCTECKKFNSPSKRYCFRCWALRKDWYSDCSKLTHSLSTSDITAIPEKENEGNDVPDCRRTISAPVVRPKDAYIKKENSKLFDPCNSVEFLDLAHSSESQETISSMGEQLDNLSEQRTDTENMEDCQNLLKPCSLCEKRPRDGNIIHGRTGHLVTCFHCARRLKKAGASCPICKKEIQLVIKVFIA
Target sequence (Q00987 whole entry, looked up): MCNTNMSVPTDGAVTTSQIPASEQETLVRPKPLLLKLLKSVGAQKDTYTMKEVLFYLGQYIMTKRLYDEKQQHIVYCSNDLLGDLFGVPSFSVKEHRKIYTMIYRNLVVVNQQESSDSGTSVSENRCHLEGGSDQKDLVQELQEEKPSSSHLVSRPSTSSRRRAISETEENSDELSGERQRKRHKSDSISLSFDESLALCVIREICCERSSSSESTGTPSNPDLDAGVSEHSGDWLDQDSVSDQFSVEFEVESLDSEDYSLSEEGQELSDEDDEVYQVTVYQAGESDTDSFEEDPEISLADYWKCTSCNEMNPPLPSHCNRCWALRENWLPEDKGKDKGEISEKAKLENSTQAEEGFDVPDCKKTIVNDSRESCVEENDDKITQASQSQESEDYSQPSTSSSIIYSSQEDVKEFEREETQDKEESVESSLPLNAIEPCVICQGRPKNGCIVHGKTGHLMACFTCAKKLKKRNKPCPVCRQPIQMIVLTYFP
Gli-Sufu confirm: confirmation of Gli-SUFU pathway antagonists; Sufu-KO-LIGHT cells, Gli luciferase reporter, luminescence; shares compounds with Gli-Sufu antag; inhibition, % at 5 µM; hit rate 40% among 2,500;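 active means mean inhibition at 5 µM reaching about 45%, limit read from the data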;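 further: plate controls were DMSO-treated cells for no effect and wells lacking cells for full effect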
Gli cytotox: cytotoxic in Gli-SUFU antagonist counter-screen. shares compounds with Gli-Sufu antag. Sufu-KO-LIGHT cells cytotoxicity, ATP luminescence. cytotoxicity, % at 5 µM. hit rate 32% among 2,500. AID 651994;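 active means mean cytotoxicity at 5 µM above about 25%, limit read from the data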;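 further: cells exposed to compound overnight for roughly 16 to 18 hours; plate controls were DMSO wells with cells for no effect and medium without cells for full effect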
Wnt3a cs: Wnt3a reporter inhibition counter-screen. shares compounds with Gli-Sufu antag. Wnt-LIGHT cells, Wnt3a-driven luciferase reporter, luminescence. inhibition, % at 6.25 µM. hit rate 20% among 2,500;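 active means mean inhibition above about 25%, limit read from the data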
Starred values were filed as active, the others as inactive; / = no result given.

SMILES	CSC inhib	Gli-Sufu antag	Beta apoptosis	697 NFkB inh	Jurkat NFkB inh	Mdm2 MdmX PPI	Gli-Sufu confirm	Gli cytotox	Wnt3a cs
CC(C)c1ccc(C(O)c2cnc(C(C)C)n2C)cc1 (stereo not given)	-8.1	94.9*	3.1	-57.7	-24.4	-34.4	10.3	2.1	-70.5
CCOc1ccc(CN(C)c2ccc(S(=O)(=O)N3CCN(C)CC3)cc2[N+](=O)[O-])cc1OC	13.1	59.4*	46.1	-37.2	-3.9	-11.0	25.4	9.1	5.2
CCc1cccc(CC)c1NC(=S)/C(=C(\[O-])c1ccc(Cl)s1)[n+]1ccccc1	-2.1	53.0	2.4	7.2	-1.4	8.6	25.3	17.9	-4.2
COC(=O)N1C(=O)[C@](c2ccccc2)(C(C)C)N1C(=O)OC	10.6	-2.3	3.2	11.7	16.0	34.7	/	/	/
CC(=O)Nc1cc(-c2nn(CC(=O)N3CCCCC3)c(=O)c3ccccc23)ccc1N1CCOCC1	-0.7	50.7	-10.6	-28.2	-10.1	-23.3	15.6	8.9	-24.8
CSc1ncccc1C(=O)N1CCN(S(=O)(=O)c2cc(C)ccc2C)CC1	0.1	1.9	-5.0	14.1	3.5	17.7	/	/	/
Nc1ccc(-c2nc3cc(N)ccc3o2)cc1	0.8	-69.2	-1.8	-134.2	-104.2	-98.9	/	/	/
CCOC(=O)C1CCCN(C(=O)CCn2nc(-c3ccccc3)ccc2=O)C1 (stereo not given)	-3.7	56.3*	-8.8	-3.4	-3.9	10.4	26.0	14.8	-7.2
Cc1cc(=O)n2nc(N3CCCC(C(=O)NCCCN4CC(C)CC(C)C4)C3)sc2n1 (stereo not given)	-7.0	59.8*	-7.3	0.2	-3.9	3.3	21.6	12.5	-5.4
Cc1ccc(Cl)cc1S(=O)(=O)N1CCC(C(=O)NC2CCN(Cc3ccccc3)CC2)CC1	14.2	53.4	20.2	-34.4	43.6	32.3	24.1	7.4	-0.7
CC[C@]12c3[nH]c4cc(CCC(=O)N(C)C)ccc4c3CCN1C(=O)[C@@H](CC(=O)NC/C=C(\C)CCC=C(C)C)C[C@@H]2C(=O)N1CCN(C(=O)C2CC2)CC1	/	53.2	/	18.4	/	47.5	54.3*	29.5*	-22.9
CC(=O)Nc1ccc(S(=O)(=O)NCc2ccncc2)cc1	5.1	55.5*	1.5	-16.9	8.2	-10.3	41.5	14.7	17.3
S=c1[nH]nc(CSCCOc2ccc(Cl)cc2Cl)o1	13.9	55.0	-2.0	-48.9	-15.7	-18.4	14.8	6.7	-27.6
CCCCN1C(=O)C(=O)N(CC(=O)c2cc(C)n(-c3cc(C)on3)c2C)C1=O	2.9	3.7	-6.2	18.4	6.9	-5.0	/	/	/
CC(C)(C)NC(=O)c1cccc(NC(=O)c2ccc(NC(=O)c3ccco3)cc2)c1	4.9	75.2*	9.1	-13.1	-17.7	15.1	18.2	12.2	-87.4
CCOC(=O)c1c(N)sc(C(O)(C(F)(F)F)C(F)(F)F)c1-c1ccc(F)cc1	43.1	53.4	-20.1	-12.3	-19.8	-2.5	6.2	4.8	-56.3
O=C(C1=C[C@H](c2coc3ccccc3c2=O)C[C@H](OCc2ccc(CO)cc2)O1)N1CCN(Cc2ccc3c(c2)OCO3)CC1	14.2	51.8	6.3	-0.6	18.6	36.8	35.0	6.1	-22.8
CCn1c(=O)cc(OCC(=O)Nc2ccc3c(c2)OCCO3)c2ccccc21	-9.6	5.5	4.8	30.7	-1.0	21.9	/	/	/
CCN(CC)S(=O)(=O)c1ccc(Oc2ccccc2)c(N)c1	-10.2	-3.9	-3.9	-1.3	12.2	1.6	/	/	/
COc1ccc(-n2c(-c3ccccc3)c[n+]3c2CCC3)cc1	-6.5	71.6*	46.4	17.5	48.3	32.6	79.9*	37.6*	23.3
CCOc1ccc(NC(=O)C[n+]2ccc(N(C)C)cc2)cc1	-11.7	1.8	-1.9	-9.9	16.6	22.5	/	/	/
COc1ccc(C2/C(=C(/O)c3ccc(Br)cc3)C(=O)C(=O)N2C)cc1 (stereo not given)	-11.2	8.1	1.8	-4.4	-6.5	10.2	/	/	/
O=C(COC(=O)c1cccc(Br)c1)NCC1CCCO1 (stereo not given)	-11.0	0.4	-0.9	3.5	3.0	9.2	/	/	/

High-throughput results as filed in PubChem.
